# Assay results taken from PubChem BioAssay (NCATS).
# Results filed as inconclusive are left out. Entries that show only a call come without a potency. The source made the active and inactive calls. Unless noted, calls follow the shape of the dose curve; as a rule, active = well fitted curve in the direction sought with a large enough effect; inconclusive = small, poorly fitted or top-dose-only effect, or another doubt; inactive = no such curve, though single readings can be large; an effect the other way counts as inactive or inconclusive.
# Columns and labels:
# [1] = target: Mitogen-activated protein kinase 10 (Mus musculus) (UniProt Q61831); assay: JNK3 AlphaScreen Assay (AID 530; active = well fitted curve in either direction with a large enough effect, not every such curve was filed as active;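 also: kinase came from lysate of stimulated human HepG2 cells; signal reports phosphorylation of biotinylated GST-cJun 1-79 at Ser73 with 10 µM ATP; series mostly up to about 57 µM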)
# Outline: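 Activity was read by AlphaScreen after JNK3-containing HepG2 lysate (cytokine pre-activated) phosphorylated biotinylated GST-cJun with 10 uM ATP at room temperature. Phospho-Ser73 cJun antibody with Protein-A acceptor beads provided detection.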
# [2] = target: Cytochrome P450 3A4 (Homo sapiens) (UniProt P08684); assay: qHTS Assay for Inhibitors and Substrates of Cytochrome P450 3A4 (AID 884); also: nearly all actives have a fitted effect of over 50% in size; also: potency is read from the fitted curve at half-maximal effect
# Cytochrome P450 3A4 (Homo sapiens), sequence (P08684 whole entry, looked up): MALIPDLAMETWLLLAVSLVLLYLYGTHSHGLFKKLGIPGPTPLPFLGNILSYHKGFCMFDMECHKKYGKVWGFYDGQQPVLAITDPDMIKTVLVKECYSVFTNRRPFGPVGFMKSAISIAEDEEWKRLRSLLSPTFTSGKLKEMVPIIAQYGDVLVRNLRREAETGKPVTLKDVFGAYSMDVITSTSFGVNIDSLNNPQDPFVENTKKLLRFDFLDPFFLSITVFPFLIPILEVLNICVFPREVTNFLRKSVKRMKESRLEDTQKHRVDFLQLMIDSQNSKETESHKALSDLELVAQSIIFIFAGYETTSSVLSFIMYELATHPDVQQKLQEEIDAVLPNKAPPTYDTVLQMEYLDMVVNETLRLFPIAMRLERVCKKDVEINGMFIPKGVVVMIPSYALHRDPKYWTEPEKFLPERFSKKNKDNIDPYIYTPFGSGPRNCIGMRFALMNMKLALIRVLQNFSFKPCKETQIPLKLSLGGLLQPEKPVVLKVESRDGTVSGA
# Outline: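 Luminescent readout of luciferin produced by CYP3A4 (20 nM) dealkylation of Luciferin-PPXE, 25 uM (its KM). NADPH-driven reaction ran 60 min at RT after 10 min compound preincubation; data scaled to 57 uM ketoconazole as 100% inhibition.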
# [3] = target: 3',5'-cyclic-AMP phosphodiesterase 4B (Homo sapiens) (UniProt Q07343); assay: qHTS Assay for Inhibitors of PDE-IV (AID 607; active = well fitted activation curve with a large enough effect in the main read-out, with a control signal flat, not every such curve was filed as active)
# 3',5'-cyclic-AMP phosphodiesterase 4B (Homo sapiens), sequence (Q07343 whole entry, looked up): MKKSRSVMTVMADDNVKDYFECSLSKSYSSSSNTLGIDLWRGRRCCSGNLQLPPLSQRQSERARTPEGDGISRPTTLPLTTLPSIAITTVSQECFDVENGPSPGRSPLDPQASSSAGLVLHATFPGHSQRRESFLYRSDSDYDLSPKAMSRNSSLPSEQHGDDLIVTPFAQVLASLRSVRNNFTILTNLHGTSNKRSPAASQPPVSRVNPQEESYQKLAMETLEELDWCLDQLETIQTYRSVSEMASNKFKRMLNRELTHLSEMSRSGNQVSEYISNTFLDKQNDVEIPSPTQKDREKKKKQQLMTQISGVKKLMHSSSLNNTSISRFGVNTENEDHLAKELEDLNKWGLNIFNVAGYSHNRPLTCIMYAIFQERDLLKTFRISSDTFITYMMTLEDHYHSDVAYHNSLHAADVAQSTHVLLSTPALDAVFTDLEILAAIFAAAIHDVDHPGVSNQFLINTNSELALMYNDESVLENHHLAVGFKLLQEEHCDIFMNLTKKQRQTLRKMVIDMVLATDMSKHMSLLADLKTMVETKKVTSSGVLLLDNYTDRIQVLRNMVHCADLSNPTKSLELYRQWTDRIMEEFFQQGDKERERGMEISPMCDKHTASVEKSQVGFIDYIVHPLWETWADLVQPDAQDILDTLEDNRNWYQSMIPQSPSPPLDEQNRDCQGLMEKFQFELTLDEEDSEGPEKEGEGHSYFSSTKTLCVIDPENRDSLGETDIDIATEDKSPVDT
# Outline: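 Live HEK293 cells with a modified cyclic nucleotide-gated (CNG) channel report intracellular cAMP via membrane-potential dye fluorescence (ex 535/em 590 nm). Endogenous PDE-IV was targeted. Compounds were tested at up to 22.9 uM final; RO 20-1724 100 uM served as control.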
# [4] = target: Cytochrome P450 2C19 (Homo sapiens) (UniProt P33261); assay: qHTS Assay for Inhibitors and Substrates of Cytochrome P450 2C19 (AID 899); also: potency is read from the fitted curve at half-maximal effect; nearly all actives have a fitted effect of over 60% in size
# Cytochrome P450 2C19 (Homo sapiens), sequence (P33261 whole entry, looked up): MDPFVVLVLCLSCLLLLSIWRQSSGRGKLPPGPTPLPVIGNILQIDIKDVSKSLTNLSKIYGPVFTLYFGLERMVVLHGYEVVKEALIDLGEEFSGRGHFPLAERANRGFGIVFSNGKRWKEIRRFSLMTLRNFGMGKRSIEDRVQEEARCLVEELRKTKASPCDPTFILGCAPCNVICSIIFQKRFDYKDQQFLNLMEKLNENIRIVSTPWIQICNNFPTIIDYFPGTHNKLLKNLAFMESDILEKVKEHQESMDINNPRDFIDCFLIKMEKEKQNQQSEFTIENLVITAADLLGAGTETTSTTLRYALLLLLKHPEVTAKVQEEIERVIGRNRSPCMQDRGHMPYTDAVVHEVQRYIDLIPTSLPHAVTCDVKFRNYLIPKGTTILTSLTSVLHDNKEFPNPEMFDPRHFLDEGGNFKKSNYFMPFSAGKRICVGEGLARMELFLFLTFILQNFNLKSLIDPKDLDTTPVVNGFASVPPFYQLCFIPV
# Outline: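 Signal comes from luciferase acting on luciferin released by CYP2C19-mediated hydroxylation of Luciferin-H EGE, 10uM (KM). Assay mix: 5nM enzyme, 50mM KPO4; 60 min at 37C with NADPH regeneration. Data normalized against 57uM ketoconazole.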
# [5] = target: Cytochrome P450 3A4 (Homo sapiens) (UniProt P08684); assay: qHTS Assay for Activators of Cytochrome P450 3A4 (AID 885); also: nearly all actives have a fitted effect of over 65% in size
# Outline: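 Using 20nM recombinant human CYP3A4 in potassium phosphate (200mM), substrate Luciferin-PPXE at 25uM, luminescent luciferin detection followed a 60-min RT NADPH reaction; data scaled to 57 uM ketoconazole.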
smiles,measurement,setting,value
CC1(C(=O)NCc2ccccn2)C=CCN1C(=O)c1ccccc1 (centres undefined),outcome,[1],inactive
same,Potency,[2],inactive
C[C@H](CO)NC(=O)[C@H](C)[C@H]1C[C@]1(C)[C@H](NC(=O)OCc1ccccc1)c1ccccc1,outcome,[1],inactive
same,outcome,[3],inactive
same,Potency,[2],3.98 µM (active)
same,Potency,[4],0.631 µM (active)
CCCCCCN(C(=O)CCCCCN1C(=O)NC(c2ccc(-c3ccccc3)cc2)C(C(=O)OCc2ccccc2)=C1C)C(C(=O)NCCCC)c1ccc(-c2ccccc2)cc1 (centres undefined),outcome,[1],inactive
same,Potency,[2],inactive
COC(=O)C1(C)C=CCN1C(=O)c1ccccc1 (centres undefined),outcome,[1],inactive
same,Potency,[2],inactive
CC(Cc1ccccc1)C(=O)NCC1CC1 (centres undefined),outcome,[1],inactive
same,Potency,[2],inactive
COC(=O)CNC(=O)[C@@]1(Cc2ccccc2)C=C[C@@H](C)N1C(=O)c1ccccc1,outcome,[1],inactive
same,Potency,[2],inactive
COC(=O)[C@@]1(Cc2ccccc2)C=C[C@@H](C)N1C(C)=O,outcome,[1],inactive
same,Potency,[2],inactive
CCCCCCN(C(=O)CCCCCN1C(=O)NC(C2CCCCC2)C(C(=O)OCc2ccccc2)=C1C)C(C(=O)NCCCC)c1ccc(OCC(=O)OC)c(C(=O)OC)c1 (centres undefined),outcome,[1],inactive
same,Potency,[2],3.16 µM (active)
same,Potency,[5],inactive
CNC(=O)C1(CC(C)C)C=CCN1C(C)=O (centres undefined),outcome,[1],inactive
same,Potency,[2],inactive
CNC(=O)[C@@]1(Cc2ccccc2)C=C[C@@H](C)N1C(C)=O,outcome,[1],inactive
same,Potency,[2],inactive
CCCCNC(=O)C(c1ccc(-c2ccccc2)cc1)N(CCN1CCOCC1)C(=O)CCCCCN1C(=O)NC(c2ccc([N+](=O)[O-])cc2)C(C(=O)OCc2ccccc2)=C1C (centres undefined),outcome,[1],inactive
same,Potency,[2],2.51 µM (active)
same,Potency,[5],inactive
COC(=O)[C@@H]1CCCN1C(=O)[C@H]1C[C@@H]1[C@H](NC(=O)OCc1ccccc1)c1ccccc1,outcome,[1],inactive
same,Potency,[2],10 µM (active)
same,Potency,[5],inactive
